Source: PubChem BioAssay (NCATS)
“And” between values parts separate entries of the source, which are not always exact repeats. Identical values can stand only once. Results filed as inconclusive are left out. The source made the active and inactive calls. Unless noted, calls follow the shape of the dose curve; as a rule, active = well fitted curve in the direction sought with a large enough effect; inconclusive = small, poorly fitted or top-dose-only effect, or another doubt; inactive = no such curve, though single readings can be large; an effect the other way counts as inactive or inconclusive.

Experiments:
[1] = target: Retinoic acid receptor RXR-alpha (Homo sapiens) (UniProt P19793); test: qHTS assay for small molecule antagonists of retinoid X receptor alpha signaling (AID 588546; active = well fitted inhibition curve with a large enough effect in the signal ratio, with a control signal flat, not every such curve was filed as active; the % refers to the signal ratio;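 also: cells stimulated with 9-cis-retinoic acid as agonist; % is scaled to controls: 0 for no effect and ±100 for the full control effect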); settings: HEK293T RXRa-UAS-bla, beta-lactamase ratio, antagonist mode
In short: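 Beta-lactamase reporter inhibition, read as CCF4 fluorescence ratio (ex 405, em 460/530 nm) after 2 h at RT. HEK293T UAS-bla cells, 2500/well, were stimulated with 9-cis-RA at 500 or 100 nM final alongside test compound for 18 h at 37 C.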

[2] = target: Thyroid hormone receptor beta (Homo sapiens) (UniProt P10828); test: qHTS assay for small molecule antagonists of thyroid hormone receptor beta signaling (AID 588547; active = well fitted inhibition curve with a large enough effect in the signal ratio, with a control signal flat, not every such curve was filed as active; the % refers to the signal ratio;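 also: cells stimulated with 0.4 nM T3 agonist during compound exposure; % is scaled to controls: 0 for no effect and ±100 for the full control effect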); settings: TR-UAS-bla HEK293, beta-lactamase ratio, antagonist mode, 18 h
In short: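 TR-UAS-bla GripTite HEK293 cells in 2% charcoal/dextran FBS medium; compounds 0.59 nM to 92 uM with T3 at 0.4nM final, 18 h at 37 C. Beta-lactamase read by CCF4 fluorescence (460/530 nm); Hill fits gave IC50 and efficacy.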

[3] = target: Voltage-gated inwardly rectifying potassium channel KCNH2 (Homo sapiens) (UniProt Q12809); test: qHTS Assay for Small Molecule Inhibitors of the Human hERG Channel Activity (AID 588834); settings: U2OS BacMam hERG, FluxOR thallium flux fluorescence; series mostly up to 46.1 µM;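 also: top concentration of the series differs between compounds; % is scaled to controls: 0 for no effect and ±100 for the full control effect; lower thallium flux fluorescence means stronger hERG block; nearly all actives have a fitted effect of over 50% in size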
In short: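 Blockade is seen as reduced FluxOR thallium-flux fluorescence in U2OS cells expressing hERG from a BacMam construct, in Opti-MEM with 2% FCS. Concentration-response data fitted to the Hill equation for AC50.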

[4] = target: Luciferin 4-monooxygenase (Photinus pyralis) (UniProt P08659); test: Biochemical firefly luciferase enzyme assay for NPC (AID 624030);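 also: purified P. pyralis luciferase at 10 nM with luciferin and ATP substrate; 0% = DMSO and -100% = full luciferase inhibition by PTC124 control; nearly all actives have a fitted effect of over 70% in size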; settings: purified P. pyralis luciferase, luminescence, 5 min; series mostly up to 58.6 µM
In short: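 Purified P. pyralis luciferase at 10 nM in 50 mM Tris Acetate (final), luminescence read within 5 minutes of enzyme addition to compounds. Activity normalised to PTC124 versus DMSO; concentration-response curves classed by r2, magnitude and activity.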

[5] = S16 Schwann cell viability assay (CellTiter-Glo assay) (AID 624031); settings: S16 rat Schwann cells viability, 24 h; series mostly up to 57.5 µM;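 also: native untransfected S16 rat Schwann cells; plate controls were DMSO-treated cells for no effect and cell-free wells for full effect; nearly all actives have a fitted effect of over 70% in size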
In short: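 Rat S16 Schwann cells without reporter constructs received compound or DMSO for 24 h at 37 °C under 5% CO2. Cellular ATP was then quantified by CellTiter-Glo luminescence, with vehicle wells defined as 0% activity and cell-free wells as reference.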

[6] = S16 Schwann cell PMP22 intronic element firefly luciferase assay (AID 624032); settings: S16 rat Schwann cells, PMP22 element FLuc, 24 h; series mostly up to 57.5 µM; also: nearly all actives have a fitted effect of over 30% in size; also: potency is read from the fitted curve at half-maximal effect
In short: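 Rat S16 Schwann cells stably carrying firefly luciferase driven by a PMP22 intronic element, in 10% FBS, treated 24 h at 37 C. ONE-Glo luminescence normalized to PTC124 control and DMSO (0%); curves classed by r2, magnitude and activity.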

[7] = qHTS assay for small molecule agonists of the antioxidant response element (ARE) signaling pathway (AID 651741; active = well fitted activation curve with a large enough effect in the signal ratio; the % refers to the signal ratio; also: potency is read from the fitted curve at half-maximal effect; as to activation: % of control where 0% means no effect); settings: HepG2 ARE-bla reporter, beta-lactamase FRET ratio, 16 h; series mostly up to 96 µM
In short: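 HepG2 ARE-bla cells plated at 2,000 cells/well and incubated 5 h at 37 C/5% CO2 received 23 nL compound in DMSO. After 16 h at 37 C, LiveBLAzer B/G FRET substrate was applied for 2 h at room temperature and fluorescence read.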

[8] = qHTS assay for small molecule activators of the p53 signaling pathway (AID 651743; active = well fitted activation curve with a large enough effect in the signal ratio, not every such curve was filed as active; the % refers to the signal ratio; also: % of control where 0% means no effect); settings: HCT-116 p53RE-bla, beta-lactamase FRET ratio, 16 h; stronger effect = higher value
In short: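 HCT-116 p53RE-bla, 4,000 cells/well; 5 h settle; cpd/DMSO 16 h, 37 C; LiveBLAzer B/G 2 h RT; fluorescence intensity.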

[9] = qHTS assay for small molecule activators of the nuclear factor-kappa B (NF-kB) signaling pathway (AID 651749; active = well fitted activation curve with a large enough effect in the signal ratio; the % refers to the signal ratio; also: % of control where 0% means no effect); settings: NF-kB-bla ME-180 cells, beta-lactamase FRET ratio, 16 h; stronger effect = higher value
In short: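 Incubation lasted 16 hr at 37C in 5% CO2 after 23 nL compound addition to ME-180 NF-kB-bla cells. Activation appears as beta-lactamase-mediated FRET loss.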

[10] = qHTS assay for environmental chemicals that activate the Aryl hydrocarbon Receptor (AhR) signaling pathway (AID 651777); settings: 1A2-DRE human hepatoma cells, luciferase, 24 h; stronger effect = higher value; also: % of control where 0% means no effect; nearly all actives have a fitted effect of over 15% in size
In short: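 Measured luciferase activity, read 30 min after One-Glo addition at room temperature, from human hepatoma cells bearing a dioxin response element–CYP1A2 promoter reporter and exposed to compound for 24 hr at 37 C.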

[11] = target: Peroxisome proliferator-activated receptor alpha (Homo sapiens) (UniProt Q07869); test: qHTS assay for small molecule agonists of the peroxisome proliferator-activated receptor alpha (PPARalpha) signaling pathway (AID 651778); settings: PathHunter PPARalpha complementation, chemiluminescence, 6 h; stronger effect = higher value; also: % of control where 0% means no effect
In short: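 Enzyme-fragment complementation assay in which ligand-bound PPARalpha translocates and forms an active enzyme that generates chemiluminescence. Cells were plated overnight, exposed to compound for 6 hr at 37 C, and then given detection reagent for 60 min at room temperature.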

[12] = target: Nuclear receptor ROR-gamma (Homo sapiens) (UniProt P51449); test: qHTS assay for small molecule antagonists of the retinoid-related orphan receptor gamma (ROR-gamma) signaling pathway (AID 651802); settings: ROR-gamma antagonist cell reporter assay; series mostly up to 92.2 µM;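 also: CHO cells with doxycycline-induced ROR-gamma expression; % is scaled to controls: 0 for no effect and ±100 for the full control effect; nearly all actives have a fitted effect of over 60% in size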
In short: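 Antagonism is scored as a fall in luminescence from a RORE-luciferase reporter in CHO cells expressing ROR under a TET-inducible promoter, measured 16hr after doxycycline induction in the presence of compound.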

[13] = qHTS assay for small molecule agonists of the antioxidant response element (ARE) signaling pathway measured by Nrf2-dependant transcriptional activity (AID 720636; active = well fitted curve in the direction sought with a large enough effect in the repeat runs; an effect the other way counts as inactive or inconclusive;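 also: HepG2 cells with an ARE-driven luciferase reporter; % of control where 0% means no effect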); settings: ARE-luc HepG2, Nrf2 luciferase reporter, 16 h; series mostly up to 92.4 µM
In short: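 In HepG2 cells engineered with an Nrf2-responsive luciferase gene, ARE induction was quantified as luminescence after 16 hr compound treatment at 37 C.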

[14] = qHTS assay for small molecule antagonists of the retinoid-related orphan receptor gamma (ROR-gamma) signaling pathway - cell viability counter screen (AID 720652; active = well fitted curve in the direction sought with a large enough effect in the repeat runs; an effect the other way counts as inactive or inconclusive;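 also: CHO reporter cells with doxycycline-induced ROR-gamma expression; compound exposure lasted 16 hr before ATP read; % is scaled to controls: 0 for no effect and ±100 for the full control effect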); settings: RORgamma reporter cell line viability counter screen; series mostly up to 92.2 µM
In short: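 Cytotoxicity is quantified via intracellular ATP (CellTiter-Glo luminescence) in doxycycline-induced CHO ROR response element-luciferase reporter cells treated with compound for 16 hr at 37 C, 5% CO2.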

[15] = qHTS assay for small molecule agonists of the antioxidant response element (ARE) signaling pathway measured by Nrf2-dependant transcriptional activity - cell viability counter screen (AID 720653; active = well fitted curve in the direction sought with a large enough effect in the repeat runs; an effect the other way counts as inactive or inconclusive; also: % is scaled to controls: 0 for no effect and ±100 for the full control effect); settings: ARE-bla HepG2 viability, CellTiter-Glo ATP luminescence, 16 h; stronger effect = lower value
In short: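 ARE-bla HepG2 cells treated with compounds for 16 h at 37C; this counter screen measures viability as intracellular ATP by CellTiter-Glo luminescence after 30 min at room temperature.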

[16] = S16 Schwann cell PMP22 intronic element beta-lactamase assay (AID 624044; calls by dose curve;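 also: 0% = DMSO and -100% = potassium clavulanate positive control; nearly all actives have a fitted effect of over 15% in size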); settings: S16 rat Schwann cells, PMP22 element beta-lactamase FRET, 24 h; series mostly up to 38.3 µM
In short: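 Rat S16 Schwann cells with beta-Lac driven by a PMP22 intronic element, compound-treated 24 h at 37 °C. LiveBLAzer FRET B/G read: 460 nm normalized to potassium clavulanate vs DMSO; 535 nm FRET as viability; concentration-effect curves classified.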

[17] = qHTS assay for small molecule disruptors of the mitochondrial membrane potential - 1 hr assay (AID 651754; calls by dose curve; also: potency is read from the fitted curve at half-maximal effect; nearly all actives have a fitted effect of over 35% in size); settings: series mostly up to 92.2 µM
In short: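 Steps: seed HepG2 cells and let attach overnight; pin-transfer compound or vehicle; incubate 1 hr at 37C; add Mito-MPS dye for 30 min; read two-channel fluorescence for monomer and aggregate forms.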

[18] = qHTS assay for small molecule disruptors of the mitochondrial membrane potential - 5 hr assay (AID 651755; calls by dose curve; also: potency is read from the fitted curve at half-maximal effect; nearly all actives have a fitted effect of over 40% in size); settings: JC-1-type ratio dye; series mostly up to 92.2 µM
In short: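 HepG2 cells (2,000/well), attached overnight, exposed to compound 5 hr at 37C, then Mito-MPS dye 30 min. Fluorescence read for monomers (490/535 nm) and aggregates (540/590 nm).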

Sequence of Thyroid hormone receptor beta (Homo sapiens) (P10828 whole entry, looked up): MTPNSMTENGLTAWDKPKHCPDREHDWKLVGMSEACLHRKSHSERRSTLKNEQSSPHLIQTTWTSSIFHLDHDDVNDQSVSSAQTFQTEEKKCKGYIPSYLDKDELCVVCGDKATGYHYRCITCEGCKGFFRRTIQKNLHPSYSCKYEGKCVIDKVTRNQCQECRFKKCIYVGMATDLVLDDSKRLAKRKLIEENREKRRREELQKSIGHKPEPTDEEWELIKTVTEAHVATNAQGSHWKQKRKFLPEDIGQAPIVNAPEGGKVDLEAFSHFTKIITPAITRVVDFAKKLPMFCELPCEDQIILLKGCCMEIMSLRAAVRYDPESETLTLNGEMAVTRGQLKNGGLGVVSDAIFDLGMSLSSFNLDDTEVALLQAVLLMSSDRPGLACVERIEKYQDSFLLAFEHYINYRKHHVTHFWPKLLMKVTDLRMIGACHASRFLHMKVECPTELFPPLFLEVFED
Sequence of Luciferin 4-monooxygenase (Photinus pyralis) (P08659 whole entry, looked up): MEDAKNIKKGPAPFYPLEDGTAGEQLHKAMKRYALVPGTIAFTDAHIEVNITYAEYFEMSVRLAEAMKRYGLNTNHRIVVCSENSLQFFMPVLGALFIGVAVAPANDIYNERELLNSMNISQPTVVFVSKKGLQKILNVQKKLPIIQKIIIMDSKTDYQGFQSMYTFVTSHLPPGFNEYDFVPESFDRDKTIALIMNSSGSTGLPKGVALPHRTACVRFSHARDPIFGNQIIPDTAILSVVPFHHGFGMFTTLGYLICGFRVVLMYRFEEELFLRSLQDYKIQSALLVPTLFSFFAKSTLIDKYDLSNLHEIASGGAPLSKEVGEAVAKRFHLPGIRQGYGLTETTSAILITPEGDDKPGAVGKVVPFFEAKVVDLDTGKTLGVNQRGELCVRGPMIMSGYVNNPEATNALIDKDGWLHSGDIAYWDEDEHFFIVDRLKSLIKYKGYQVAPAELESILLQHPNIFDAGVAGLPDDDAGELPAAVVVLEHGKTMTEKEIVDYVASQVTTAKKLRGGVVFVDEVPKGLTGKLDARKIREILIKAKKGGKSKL
Sequence of Peroxisome proliferator-activated receptor alpha (Homo sapiens) (Q07869 whole entry, looked up, the tested form may be a part): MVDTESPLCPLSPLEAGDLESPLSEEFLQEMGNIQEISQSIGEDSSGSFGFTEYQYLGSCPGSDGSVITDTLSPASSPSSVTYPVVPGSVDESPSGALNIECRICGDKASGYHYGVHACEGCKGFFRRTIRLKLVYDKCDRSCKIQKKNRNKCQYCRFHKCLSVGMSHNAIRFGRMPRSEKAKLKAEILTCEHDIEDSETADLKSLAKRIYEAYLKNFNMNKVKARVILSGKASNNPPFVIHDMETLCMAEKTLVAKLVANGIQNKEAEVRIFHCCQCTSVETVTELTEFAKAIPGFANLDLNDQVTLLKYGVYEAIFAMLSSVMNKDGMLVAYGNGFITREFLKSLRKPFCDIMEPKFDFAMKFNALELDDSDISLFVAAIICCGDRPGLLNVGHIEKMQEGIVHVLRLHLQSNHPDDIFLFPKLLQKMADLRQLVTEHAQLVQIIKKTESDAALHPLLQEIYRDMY
Sequence of Voltage-gated inwardly rectifying potassium channel KCNH2 (Homo sapiens) (Q12809 whole entry, looked up): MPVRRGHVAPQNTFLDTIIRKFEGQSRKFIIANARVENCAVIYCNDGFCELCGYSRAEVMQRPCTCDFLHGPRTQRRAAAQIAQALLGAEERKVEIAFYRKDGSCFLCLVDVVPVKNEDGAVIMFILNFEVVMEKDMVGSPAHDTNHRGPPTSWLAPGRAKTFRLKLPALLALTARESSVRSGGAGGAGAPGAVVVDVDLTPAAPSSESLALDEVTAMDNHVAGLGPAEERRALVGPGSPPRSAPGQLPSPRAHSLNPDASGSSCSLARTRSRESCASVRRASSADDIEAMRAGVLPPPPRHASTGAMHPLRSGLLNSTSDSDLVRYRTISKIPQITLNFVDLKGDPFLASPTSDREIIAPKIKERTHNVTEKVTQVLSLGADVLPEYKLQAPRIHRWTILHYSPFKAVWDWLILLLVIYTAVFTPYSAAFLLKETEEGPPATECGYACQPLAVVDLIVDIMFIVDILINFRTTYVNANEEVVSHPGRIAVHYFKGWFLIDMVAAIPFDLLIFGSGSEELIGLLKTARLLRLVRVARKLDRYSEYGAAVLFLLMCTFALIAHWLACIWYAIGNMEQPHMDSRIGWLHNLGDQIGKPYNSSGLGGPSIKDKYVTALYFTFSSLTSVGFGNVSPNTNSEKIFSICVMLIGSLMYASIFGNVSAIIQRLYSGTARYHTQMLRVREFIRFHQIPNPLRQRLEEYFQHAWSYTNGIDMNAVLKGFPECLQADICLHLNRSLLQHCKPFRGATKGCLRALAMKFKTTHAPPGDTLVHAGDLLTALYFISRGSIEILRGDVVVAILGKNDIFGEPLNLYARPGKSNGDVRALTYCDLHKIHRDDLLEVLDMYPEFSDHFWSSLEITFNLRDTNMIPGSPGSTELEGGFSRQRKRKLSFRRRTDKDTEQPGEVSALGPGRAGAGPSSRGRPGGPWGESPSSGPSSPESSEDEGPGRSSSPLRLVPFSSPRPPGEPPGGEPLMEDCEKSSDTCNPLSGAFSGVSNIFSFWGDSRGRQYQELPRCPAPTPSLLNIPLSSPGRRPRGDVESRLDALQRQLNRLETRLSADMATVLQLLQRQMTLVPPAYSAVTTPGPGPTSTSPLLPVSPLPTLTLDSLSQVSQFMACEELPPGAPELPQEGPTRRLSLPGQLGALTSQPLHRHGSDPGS
Sequence of Nuclear receptor ROR-gamma (Homo sapiens) (P51449 whole entry, looked up): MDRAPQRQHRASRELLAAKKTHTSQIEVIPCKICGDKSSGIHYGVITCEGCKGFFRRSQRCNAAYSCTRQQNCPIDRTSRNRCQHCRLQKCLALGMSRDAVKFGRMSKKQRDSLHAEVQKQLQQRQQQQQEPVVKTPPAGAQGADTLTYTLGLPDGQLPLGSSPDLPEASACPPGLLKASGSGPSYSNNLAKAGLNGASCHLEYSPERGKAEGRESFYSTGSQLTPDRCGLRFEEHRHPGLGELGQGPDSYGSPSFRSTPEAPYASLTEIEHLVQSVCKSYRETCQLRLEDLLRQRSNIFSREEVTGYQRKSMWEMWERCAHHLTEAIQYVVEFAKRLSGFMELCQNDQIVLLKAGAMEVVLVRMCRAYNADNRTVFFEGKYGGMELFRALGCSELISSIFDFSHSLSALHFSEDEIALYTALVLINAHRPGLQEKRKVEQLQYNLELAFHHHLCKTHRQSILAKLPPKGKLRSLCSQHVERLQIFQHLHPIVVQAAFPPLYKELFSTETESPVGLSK
Sequence of Retinoic acid receptor RXR-alpha (Homo sapiens) (P19793 whole entry, looked up): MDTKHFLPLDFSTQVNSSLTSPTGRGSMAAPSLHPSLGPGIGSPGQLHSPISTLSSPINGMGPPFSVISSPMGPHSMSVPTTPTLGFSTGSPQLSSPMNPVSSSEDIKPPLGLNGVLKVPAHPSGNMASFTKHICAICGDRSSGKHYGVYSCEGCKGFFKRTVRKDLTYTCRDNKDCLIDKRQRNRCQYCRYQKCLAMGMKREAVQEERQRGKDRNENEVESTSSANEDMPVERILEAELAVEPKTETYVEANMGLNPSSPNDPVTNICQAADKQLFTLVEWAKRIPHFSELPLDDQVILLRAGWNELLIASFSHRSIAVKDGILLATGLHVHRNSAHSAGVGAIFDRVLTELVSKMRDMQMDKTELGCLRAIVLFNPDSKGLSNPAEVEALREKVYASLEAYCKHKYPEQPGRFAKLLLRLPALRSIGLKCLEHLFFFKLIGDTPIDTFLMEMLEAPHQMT

CCCCCC(N)=O
active: Potency [6] 14.4 µM
inactive: max response [1] -2.1% | activity change % (negative = inhibition) [2] -10.5% | Potency [3] | Potency [4] | outcome [5] | Potency [7] | activation [8] 0.75% | activation [9] 0.129% | activation [10] -0.0681% | max response [11] -2.19% | outcome [12] | outcome [13] | outcome [14] | max response [15] -1.07%

O=C(OOC(=O)c1ccccc1)c1ccccc1
inactive: max response [1] 10.6% | Potency [3] | Potency [4] | outcome [5] | Potency [6] | Potency [7] | activation [8] -0.427% | activation [10] 2.82% | max response [11] -3.46% | outcome [13] | max response [15] -11.2%

O=C1c2cccc(O)c2C(=O)c2c(O)cccc21
inactive: activity change % (negative = inhibition) [2] -11.3% | Potency [3] | Potency [4] | outcome [5] | outcome [16] | activation [8] 3.77% | activation [9] -0.734% | activation [10] 5.57% | max response [11] -5.75% | outcome [12] | outcome [14]
active: Potency [7] 29.8 µM | Potency [17] 4.73 µM | Potency [18] 7.5 µM

Cc1ccc(C(C)C)c(O)c1
inactive: max response [1] -24.5% | activity change % (negative = inhibition) [2] -7.05% | Potency [3] | Potency [4] | outcome [5] | Potency [6] | Potency [7] | activation [8] -1.75% | activation [9] -1.79% | activation [10] 0.149% | max response [11] -0.976% | outcome [13] | max response [15] -4.59%

CC(=O)Nc1ccc(C(=O)O)cc1
inactive: max response [1] 1.7% | activity change % (negative = inhibition) [2] 2.92% | Potency [3] | Potency [4] | outcome [5] | Potency [6] | activation [8] -0.0847% | activation [9] -1.2% | activation [10] 0.454% | max response [11] -0.167% | outcome [12] | outcome [13] | outcome [14] | max response [15] -5.69%

CC[N+](CC)(CC(=O)Nc1c(C)cccc1C)Cc1ccccc1
inactive: max response [1] -2.97% | Potency [3] | Potency [4] | outcome [5] | Potency [6] | Potency [7] | activation [8] -6.37% | activation [10] 0.016% | max response [11] 1.81% | outcome [13] | max response [15] -0.181%

OC[C@@H](O)[C@@H](O)[C@H](O)[C@H](O)CO
inactive: max response [1] 13.9% | activity change % (negative = inhibition) [2] -14.9% | Potency [4] | outcome [5] | Potency [6] | activation [8] -0.611% | activation [9] -2.19% | activation [10] -0.115% | max response [11] -1.72% | outcome [13] | max response [15] -1.54%

O=C(c1ccccc1)C(O)c1ccccc1 (stereo unspecified)
inactive: max response [1] 0.509% | activity change % (negative = inhibition) [2] 7.64% and -3.28% | Potency [3] | Potency [4] | outcome [5] | Potency [6] | Potency [7] | activation [9] -2.35% and -0.255% | activation [10] -1.25% and 2.53% | max response [11] -1.85% and -1.14% | outcome [12] | outcome [13] | outcome [14] | max response [15] -4.04% and -7.26%

CCCCCCCC(=O)OCC(O)CO (stereo unspecified)
inactive: Potency [3] | Potency [4] | outcome [5] | Potency [6]

CCCCCCCCCCOc1cc2c(=O)c(C(=O)OCC)c[nH]c2cc1OCC
inactive: Potency [3] | Potency [4]

CCN(CC)CCc1nc(-c2ccccc2)no1
inactive: Potency [3] | Potency [4] | outcome [5] | Potency [6]

CC[N+](C)(CC)CCOC(=O)C1c2ccccc2Oc2ccccc21
inactive: Potency [3] | Potency [4] | outcome [5] | Potency [6]

CCCCCC(C)N (stereo unspecified)
inactive: Potency [3] | Potency [4] | outcome [5] | Potency [6]

O=c1[nH]c2cc(C(F)(F)F)c(N3CCOCC3)cc2n(CP(=O)(O)O)c1=O
inactive: Potency [3] | Potency [4] | outcome [5] | Potency [6]

CC1CCc2cc(F)cc3c(=O)c(C(=O)O)cn1c23 (stereo unspecified)
inactive: Potency [3] | Potency [4] | outcome [5]

C=CCSCC1Nc2cc(Cl)c(S(N)(=O)=O)cc2S(=O)(=O)N1 (stereo unspecified)
inactive: Potency [3] | Potency [4] | outcome [5]

O=C(O)C(S)C(S)C(=O)O (stereo unspecified)
inactive: Potency [3]

NS(=O)(=O)c1ccc(NC(=O)CCC(=O)O)cc1
inactive: Potency [3] | Potency [4] | outcome [5] | Potency [6]

NS(=O)(=O)c1cc(C2(O)NC(=O)c3ccccc32)ccc1Cl (stereo unspecified)
inactive: Potency [3]

CC(C)CCCC(C)CCCC(C)CCCCC(C)CCCC(C)CCCC(C)C (stereo unspecified)
inactive: Potency [3] | Potency [4] | outcome [5] | Potency [6]

Cc1c(C)c2c(c(C)c1OC(=O)c1cccnc1)CC[C@@](C)(CCC[C@H](C)CCC[C@H](C)CCCC(C)C)O2
inactive: Potency [3] | Potency [4] | outcome [5] | Potency [6]

O=C(O)Cc1ccc(CCNS(=O)(=O)c2ccc(Cl)cc2)cc1
inactive: Potency [3] | Potency [4] | outcome [5]

NCC1CCC(C(=O)Oc2ccc(CCC(=O)O)cc2)CC1 (stereo unspecified)
inactive: Potency [3] | Potency [4] | outcome [5]

O=C(O)c1ccc[n+]([O-])c1
inactive: Potency [3] | Potency [4] | outcome [5] | Potency [6]

CC1(C)[C@@H](OC(=O)CCC(=O)O)CC[C@]2(C)[C@H]3C(=O)C=C4[C@@H]5C[C@@](C)(C(=O)O)CC[C@]5(C)CC[C@@]4(C)[C@]3(C)CC[C@@H]12
inactive: Potency [3]
